Consider 21 molecules from PubChem BioAssay (NCI).

A short description of experiment [1]: NCI Yeast Anticancer Drug Screen. Data for the rad50 strain (AID 155).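 Also: 0% = growth of vehicle-only cultures of the same strain.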 The conditions noted are these: S. cerevisiae rad50 strain growth inhibition; at 50.0 µM; active compounds read high. The method, boiled down:
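Genetically altered yeast (DNA repair pathway); compound treatment; growth inhibition vs vehicle ctrl.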

The nature of experiment [2]: NCI Yeast Anticancer Drug Screen. Data for the mec2-1 strain (AID 157). The conditions noted are these: S. cerevisiae mec2-1 strain, at 50.0 µM, active compounds read high. The method, boiled down:
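mec2-1 yeast strain, carrying an alteration in DNA damage repair or cell cycle control, was exposed to compounds; growth inhibition was measured relative to vehicle-treated controls.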

The nature of experiment [3]: NCI Yeast Anticancer Drug Screen. Data for the sgs1 mgt1 strain (AID 161).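 Also: 0% = growth of cultures given vehicle only.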 Particulars: S. cerevisiae sgs1 mgt1 strain, at 50.0 µM, active compounds read high. The method, boiled down: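 This yeast growth screen uses a strain with defined DNA-repair lesions; compound-treated growth is compared with vehicle-treated growth.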
A short description of experiment [4]: NCI Yeast Anticancer Drug Screen. Data for the cln2 rad14 strain (AID 165).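 Also: 0% = growth equal to vehicle treated cultures.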 The conditions noted are these: S. cerevisiae cln2 rad14 strain, at 50.0 µM, active compounds read high. An outline of the steps: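 Yeast carrying cln2 and rad14 alterations (cell cycle control and DNA damage repair) were exposed to compounds. Growth inhibition was measured against vehicle-treated controls.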

The nature of experiment [5]: NCI Yeast Anticancer Drug Screen. Data for the bub3 strain (AID 167). The conditions noted are these: S. cerevisiae bub3 mutant strain, at 50.0 µM, active compounds read high. An outline of the steps: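 Yeast carrying a defined mutation is treated with each compound, and growth is compared with that of vehicle-exposed cells to give inhibition.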
Experiment [6] is described as follows: NCI Yeast Anticancer Drug Screen. Data for the mlh1 rad18 strain (AID 175). Particulars: S. cerevisiae mlh1 rad18 strain growth inhibition; at 50.0 µM; active compounds read high. The method, boiled down: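 Growth inhibition of the yeast strain was measured after compound exposure and expressed relative to vehicle-treated controls. The strain carries defined defects in DNA damage repair.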

The panel holds about 79,000 compounds, 15% with a hit somewhere; the sample as a whole holds those more often. Unmarked numbers belong to inactive results. Activity calls are given as the source filed them. Rule as the data show it: active = growth inhibition above about 70%; inactive = the rest.

`CCOP(=O)(OCC)C(=O)N(CC)CC`: the growth inhibition in experiment [1] was 12.2%; in experiment [2] it was 21.9%; in experiment [3], 10.6%; in experiment [4] it was 7.15%; in experiment [5], 20.8%; in experiment [6] it was 1.45%.

Take `NC(c1ccccc1)P(=O)(O)O` (stereo unspecified): the growth inhibition was -12.7% in experiment [1]; -20.4% in experiment [2]; -29.9% in experiment [3]; 5.85% in experiment [4]; -8.75% in experiment [5]; -33.3% in experiment [6].

On to `CC/C(=C(/CC)c1ccc(OP(=O)(Cl)N(CCCl)CCCl)cc1)c1ccc(OP(=O)(Cl)N(CCCl)CCCl)cc1` (stereo unspecified), for which the growth inhibition is -2.35% in experiment [1]; -18% in experiment [2]; -8.3% in experiment [3]; -1.9% in experiment [4]; -2.45% in experiment [5]; 37.5% in experiment [6].

With `Cc1ccc(NC(=O)/C=C/c2ccc([N+](=O)[O-])cc2)cc1S(=O)(=O)F`, the growth inhibition is -2.05% in experiment [1]; 27.9% in experiment [2]; 30% in experiment [3]; -5.6% in experiment [4]; 45% in experiment [5]; 15.2% in experiment [6].

In the case of `Nc1ccc(S(=O)(=O)F)cc1`, the growth inhibition in experiment [1] was -22%; in experiment [2] it was -54%; in experiment [3], -34.6%; in experiment [4], 16.8%; in experiment [5], -35.3%; in experiment [6], -22.2%.

Take `O=[N+]([O-])c1cccc2cccnc12`: the growth inhibition in experiment [1] is -11.4%; in experiment [2] it was -13.8%; in experiment [3], 6.75%; in experiment [4] it was 4.2%; in experiment [5] it was 0.4%; in experiment [6], -1.75%.

With `CSc1nc2cc(Cl)ccc2c2c1C=NCCN2`, the growth inhibition in experiment [1] was 28.6%; in experiment [2] it was 19.2%; in experiment [3], 13.7%; in experiment [4] it was -43.4%; in experiment [5], -24.1%; in experiment [6] it was 4.05%.

As to `CC1=NCCc2c1[nH]c1cc(O)ccc21`, the growth inhibition is 6.65% in experiment [1]; -28.1% in experiment [2]; -12.6% in experiment [3]; -3.85% in experiment [4]; -15.6% in experiment [5]; 4% in experiment [6].

In the case of `O=c1ccc2cc3ccoc3c(O)c2o1`, the growth inhibition in experiment [1] was 28.6%; in experiment [2], 0%; in experiment [3], 25.7%; in experiment [4] it was 30.6%; in experiment [5], 10.8%; in experiment [6] it was 18.2%.

For the molecule `COC(=O)C1c2cc(OC)c(OC)cc2C(=O)N2CCc3cc4c(cc3C12)OCO4` (stereo unspecified), the growth inhibition in experiment [1] was 15.8%; in experiment [2], -14.8%; in experiment [3], 0.65%; in experiment [4] it was 12.1%; in experiment [5] it was -3.3%; in experiment [6], 9.2%.

With `[Se]=P(NC1CCCCC1)(NC1CCCCC1)NC1CCCCC1`, the growth inhibition in experiment [1] was 14.5%; in experiment [2], -0.9%; in experiment [3], 2%; in experiment [4] it was 5.1%; in experiment [5], 3.25%; in experiment [6], 17.9%.

`O=[N+]([O-])c1cccc(P(=O)(O)O)c1`: the growth inhibition in experiment [1] is -7.3%; in experiment [2], 53.5%; in experiment [3], 3.35%; in experiment [4], 5.25%; in experiment [5], -4.5%; in experiment [6], 0.85%.

For `CCCOC(C(=O)OC1CCC2CCC1N2C)(c1ccccc1)c1ccccc1` (stereo unspecified), the growth inhibition in experiment [1] was 5.4%; in experiment [2] it was -0.5%; in experiment [3], 17.8%; in experiment [4], 13.8%; in experiment [5] it was 28.8%; in experiment [6], 32.9%.

Turning to `CCN(CC)/C(=C\Cl)Nc1ccccn1`, the growth inhibition was -0.9% in experiment [1]; -4% in experiment [2]; -0.7% in experiment [3]; 3.35% in experiment [4]; 6.55% in experiment [5]; -2.45% in experiment [6].

As for `[Se]=[Mo]=[Se]`, the growth inhibition is -10.2% in experiment [1]; -8.3% in experiment [2]; -29.9% in experiment [3]; -18% in experiment [4]; -7.05% in experiment [5]; -33.9% in experiment [6].

Turning to `O=c1n(CC2CS2)c2ccccc2n1CC1CS1` (stereo unspecified), the growth inhibition in experiment [1] was 42%; in experiment [2], -0.6%; in experiment [3], 4.9%; in experiment [4], -30.4%; in experiment [5], -11.1%; in experiment [6], -5.3%.

On to `CCCC[S][Hg][I]`, for which the growth inhibition in experiment [1] was 92.5% (active); in experiment [2], 98.7% (active); in experiment [3] it was 97.9% (active); in experiment [4], 38.9%; in experiment [5] it was 99.1% (active); in experiment [6], 98.8% (active).

Turning to `NNC(=O)CCC(N)C(=O)O` (stereo unspecified), the growth inhibition is -20.3% in experiment [1]; -18.4% in experiment [2]; -35.3% in experiment [3]; -11.8% in experiment [4]; -17.4% in experiment [5]; -49% in experiment [6].

`COC1C(OC(=O)c2ccc(C)[nH]2)C(O)C(Oc2ccc3c(O)c(NC(=O)c4ccc(O)c(CC=C(C)C)c4)c(=O)oc3c2Cl)OC1(C)C` (stereo unspecified): the growth inhibition in experiment [1] is 44.2%; in experiment [2], 25.9%; in experiment [3] it was 23.8%; in experiment [4], 50.6%; in experiment [5] it was 35.9%; in experiment [6], 33%.

Regarding `Cc1ccc(NC(=O)c2cc3ccccc3cc2O)c(C)c1`, the growth inhibition in experiment [1] is 17.1%; in experiment [2], -16.1%; in experiment [3], 20.7%; in experiment [4], 8.75%; in experiment [5] it was 17.9%; in experiment [6] it was 21.8%.

As for `CCCCCCCCCCCCCC(=O)O.[Pb]`, the growth inhibition in experiment [1] was -4.8%; in experiment [2], 7.35%; in experiment [3] it was -5.9%; in experiment [4], -0.65%; in experiment [5], -12.7%; in experiment [6] it was 5%.
